Assay [1] is described as follows: compounds binding Alexa647 anti-His antibody – biochemical, small-molecule microarray, 635 nm fluorescence, artefact control for SMM control protein annotation, primary screen (AID 1128).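 Also: score merges feature fluorescence with signal-to-noise for each printed compound spot.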 The conditions noted are these: higher = more signal.
In assay [2] the test system is Human papillomavirus type 1a E7 protein (residues 1-88). Description: HPV1a E7 small-molecule binders, primary screen, biochemical, small-molecule microarray, residues 1-88, 635 nm (AID 1129). The conditions noted are these: small-molecule microarray binding, fluorescence 635 nm; higher = more signal.
The target in assay [3] is Focal adhesion kinase 1 (Homo sapiens) (UniProt Q05397). Description: PTK2 protein binding on printed compound slides – biochemical, small-molecule microarray, 635/667 nm fluorescence, BSA, DTT, primary screen (AID 1130).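 Also: composite of spot emission at 667 nm and signal to noise over triplicate slides.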 The conditions noted are these: 635 nm fluorescence, higher = more signal.
For assay [4], the system named is Fibrinogen (Alexa647-labelled). Description: Alexa647-fibrinogen binding to printed small molecules – biochemical, small-molecule microarray, 635/667 nm fluorescence, artefact control for SMM control-protein annotation, profiling panel (AID 1131).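 Also: z-score merges 667 nm fluorescence with per-spot signal-to-noise over triplicate slides.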 The conditions noted are these: fibrinogen-A647 binding fluorescence, higher = more signal.
Assay [5] addresses Follistatin (Homo sapiens) (UniProt P19883). Description: FST protein binding to printed compounds – biochemical, small-molecule microarray, 635/667 nm fluorescence, primary screen (AID 1132). The note with it: 635 nm fluorescence, higher = more signal.
The target in assay [6] is Fibroblast growth factor 2 (Homo sapiens) (UniProt P09038). In words: basic fibroblast growth factor binding to printed compounds – biochemical, small-molecule microarray, 635/667 nm fluorescence, primary screen (AID 1133). The conditions noted are these: FGF2, fluorescence 635/667, higher = more signal.
A short description of assay [7]: JC-1 mitochondrial potential readout, lung cancer cells – cell-based, A549, JC-1 fluorescence, basal, 24 h, 100 nL, profiling panel (AID 1138).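 Also: A549 lung adenocarcinoma cells under basal conditions with no added stimulus; test concentration not given here.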 The note with it: higher = more signal.
The subject of another assay is Lefty1. Description: Lefty1 protein binding to printed compounds – biochemical, small-molecule microarray, 635/667 nm fluorescence, primary screen (AID 1139). The note with it: fluorescence 635/667, higher = more signal.
Assay [8] deals with wheat germ agglutinin (Triticum aestivum), Alexa647-labelled. Description: Alexa647-WGA lectin binding to printed small molecules – biochemical, small-molecule microarray, 635/667 nm fluorescence, artefact control for SMM control-protein annotation, profiling panel (AID 1140).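 Also: score merges 667 nm feature emission with signal to noise over triplicate slides.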 The conditions noted are these: WGA-A647 binding, 635 nm fluorescence, higher = more signal.
Assay [9] deals with Luciferin 4-monooxygenase (Photinus pyralis) (UniProt P08659). Description: inhibition of purified Photinus pyralis luciferase – biochemical, luminescence, purified enzyme, 2006 set, primary screen (AID 1141).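 Also: cell-free assay with purified firefly luciferase at 100 ng per well in PBS; test concentration not given here.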 The conditions noted are these: purified firefly luciferase, SteadyGlo luminescence, 30 min; higher = more signal, called active from +8 up or from −8 down.
The test system of assay [10] is Wnt5a (protein binding on small-molecule microarray). Description: small molecules binding Wnt5a protein – biophysical, small-molecule microarray, 635/667 nm fluorescence, primary screen (AID 1142).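 Also: fluorescence read at 667 nm with signal to noise per printed feature.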 The conditions noted are these: 635 nm fluorescence, higher = more signal.
A short description of assay [11]: ATP-based viability of Huh7 replicon cells – cell-based, CellTiter-Glo luminescence, basal, 48 h, cytotoxicity control for HCV replication inhibitor project, primary screen (AID 1143).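 Also: Huh7 hepatoma cells carrying a hepatitis C replication reporter with no stimulus; test concentration not given here.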 The note with it: higher = more signal, called active from +8 up or from −8 down. Background: In antiviral work, replicon cells carry a viral genome segment that copies itself.
Assay [12] can be described thus: Pseudomonas biofilm growth suppression – PAO1 strain, BacTiter-Glo luminescence, LB-PBS, primary screen (AID 1144). The conditions noted are these: P. aeruginosa PAO1 biofilm, 12 h, higher = more signal.
The nature of assay [13]: basal CRE-LacZ reporter activity in PC12 – cell-based, unstimulated, primary screen (AID 1145). The note with it: no forskolin, luminescence, 4.5 h, higher = more signal, called active from +8 up or from −8 down.
Assay [14] in a line: forskolin-driven CRE-LacZ activity in PC12 – cell-based, CRE-LacZ reporter, forskolin-stimulated, primary screen (AID 1146).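 Also: PC12 cells with 6xCRE LacZ reporter stimulated by forskolin 10 µM; beta-galactosidase reporter signal reflecting CREB driven transcription.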 The note with it: luminescence, 4.5 h, higher = more signal, called active from +8 up or from −8 down.
In assay [15] the target is Streptavidin (Streptomyces avidinii) (UniProt P22629). In words: compounds binding control protein streptavidin – biophysical, small-molecule microarray, 635/667 nm fluorescence, artefact control for SMM compound annotation, primary screen (AID 1147).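 Also: signal reflects streptavidin binding to arrayed compounds as a control protein.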 The note with it: higher = more signal.
A short description of assay [16]: probe aInhba binding on compound microarray – biochemical, small-molecule microarray, 635/667 nm fluorescence, primary screen (AID 1148).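 Also: score merges 667nm spot fluorescence with signal-to-noise for antibody binding to printed compounds.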 The note with it: higher = more signal.
Assay [17] deals with Torsin-1A (Homo sapiens) (UniProt O14656). In words: TOR1A wild-type binding on microarray – cell lysate, small-molecule microarray, lysate, 635/667 nm, primary screen (AID 1149). The conditions noted are these: COS7 hTOR1A-WT lysate, 635 nm fluorescence, higher = more signal.
Assay [18] has the same target. Description: torsin A mutant lysate binding on microarrays – cell lysate, small-molecule microarray, COS7 lysate, 635/667 nm fluorescence, primary screen (AID 1150).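 Also: score pools 667 nm emission and signal to noise measuring lysate protein binding.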 The note with it: COS7 hTOR1A mutant lysate, 635 nm fluorescence, higher = more signal.
For assay [19], the system named is Sonic hedgehog protein (Shh). Description: Sonic hedgehog microarray binding compounds – biochemical, small-molecule microarray, 635/667 nm fluorescence, primary screen (AID 1151).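 Also: Shh protein binding to compounds spotted on small-molecule microarray slides; score combines spot fluorescence intensity with signal-to-noise across triplicate slides.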 The note with it: 635 nm fluorescence, higher = more signal.

SMILES strings stand for the structures. Activity calls are given as the source filed them. Unless noted, no rule for the calls is given here.

The source of these data is PubChem BioAssay.

Chain of Luciferin 4-monooxygenase (Photinus pyralis) (P08659 whole entry, looked up): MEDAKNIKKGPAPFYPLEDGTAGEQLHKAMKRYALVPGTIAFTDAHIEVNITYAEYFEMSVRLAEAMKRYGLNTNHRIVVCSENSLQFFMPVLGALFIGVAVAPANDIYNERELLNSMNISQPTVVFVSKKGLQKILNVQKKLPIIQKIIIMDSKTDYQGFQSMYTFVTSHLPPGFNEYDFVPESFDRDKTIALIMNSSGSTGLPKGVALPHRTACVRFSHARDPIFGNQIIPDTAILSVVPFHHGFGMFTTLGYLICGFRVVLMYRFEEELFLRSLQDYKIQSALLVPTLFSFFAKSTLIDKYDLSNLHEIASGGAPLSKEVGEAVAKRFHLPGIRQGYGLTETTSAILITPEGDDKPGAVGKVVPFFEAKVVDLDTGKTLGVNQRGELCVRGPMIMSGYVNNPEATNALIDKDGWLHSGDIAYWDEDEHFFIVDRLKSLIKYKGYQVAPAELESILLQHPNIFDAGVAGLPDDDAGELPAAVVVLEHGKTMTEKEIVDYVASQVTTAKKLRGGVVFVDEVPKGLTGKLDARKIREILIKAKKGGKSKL
Chain of Streptavidin (Streptomyces avidinii) (P22629 whole entry, looked up): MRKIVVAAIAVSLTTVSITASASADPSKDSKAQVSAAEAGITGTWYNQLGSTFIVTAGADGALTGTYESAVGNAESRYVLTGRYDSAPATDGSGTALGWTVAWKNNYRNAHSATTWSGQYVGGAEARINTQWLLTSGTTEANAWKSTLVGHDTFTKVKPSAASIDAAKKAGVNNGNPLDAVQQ
Chain of Fibroblast growth factor 2 (Homo sapiens) (P09038 whole entry, looked up): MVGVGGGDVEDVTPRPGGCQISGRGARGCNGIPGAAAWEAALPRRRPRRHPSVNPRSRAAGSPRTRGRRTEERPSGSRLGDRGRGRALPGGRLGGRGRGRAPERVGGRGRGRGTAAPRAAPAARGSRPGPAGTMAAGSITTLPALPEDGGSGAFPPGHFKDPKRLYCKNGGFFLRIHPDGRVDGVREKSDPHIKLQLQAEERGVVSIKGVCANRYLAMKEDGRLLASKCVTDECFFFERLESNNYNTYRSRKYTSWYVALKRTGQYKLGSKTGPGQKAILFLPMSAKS
Chain of Focal adhesion kinase 1 (Homo sapiens) (Q05397 whole entry, looked up): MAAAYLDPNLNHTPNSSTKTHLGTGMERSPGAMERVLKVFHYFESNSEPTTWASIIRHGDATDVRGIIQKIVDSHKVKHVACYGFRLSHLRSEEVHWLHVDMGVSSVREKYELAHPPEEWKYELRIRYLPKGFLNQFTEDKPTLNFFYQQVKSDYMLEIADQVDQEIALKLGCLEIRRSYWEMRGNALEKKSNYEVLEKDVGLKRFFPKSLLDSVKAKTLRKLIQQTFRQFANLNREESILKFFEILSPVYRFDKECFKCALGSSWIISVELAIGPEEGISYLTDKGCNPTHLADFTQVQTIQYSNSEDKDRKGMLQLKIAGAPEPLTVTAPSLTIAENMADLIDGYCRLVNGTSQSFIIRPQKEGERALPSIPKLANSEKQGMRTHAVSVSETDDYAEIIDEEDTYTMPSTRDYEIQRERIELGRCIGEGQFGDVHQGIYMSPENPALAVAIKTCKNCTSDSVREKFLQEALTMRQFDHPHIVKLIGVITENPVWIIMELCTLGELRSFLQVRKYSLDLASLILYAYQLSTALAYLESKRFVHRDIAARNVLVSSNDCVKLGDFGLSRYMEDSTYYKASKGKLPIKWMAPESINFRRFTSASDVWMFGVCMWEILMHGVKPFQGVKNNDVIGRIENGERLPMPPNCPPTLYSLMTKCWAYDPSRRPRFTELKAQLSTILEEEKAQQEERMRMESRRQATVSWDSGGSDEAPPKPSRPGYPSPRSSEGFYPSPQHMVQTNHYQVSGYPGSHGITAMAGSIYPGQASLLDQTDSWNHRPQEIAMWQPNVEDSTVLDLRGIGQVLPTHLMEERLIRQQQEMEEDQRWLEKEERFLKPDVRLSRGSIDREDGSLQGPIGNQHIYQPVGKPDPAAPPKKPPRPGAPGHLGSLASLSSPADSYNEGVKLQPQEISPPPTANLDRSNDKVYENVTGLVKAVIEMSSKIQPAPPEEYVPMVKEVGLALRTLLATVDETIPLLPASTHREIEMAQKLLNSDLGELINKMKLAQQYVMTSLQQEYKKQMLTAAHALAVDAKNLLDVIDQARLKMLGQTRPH
Chain of Follistatin (Homo sapiens) (P19883 whole entry, looked up): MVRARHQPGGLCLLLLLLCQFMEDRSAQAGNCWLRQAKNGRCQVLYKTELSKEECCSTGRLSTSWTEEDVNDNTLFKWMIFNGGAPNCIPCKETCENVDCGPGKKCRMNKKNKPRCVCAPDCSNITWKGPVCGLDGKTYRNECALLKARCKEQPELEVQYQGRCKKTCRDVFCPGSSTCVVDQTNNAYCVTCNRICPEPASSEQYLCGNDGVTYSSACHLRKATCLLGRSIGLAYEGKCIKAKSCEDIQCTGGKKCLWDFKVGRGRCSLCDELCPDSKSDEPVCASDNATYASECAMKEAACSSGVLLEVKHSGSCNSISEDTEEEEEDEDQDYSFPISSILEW
Chain of Torsin-1A (Homo sapiens) (O14656 whole entry, looked up): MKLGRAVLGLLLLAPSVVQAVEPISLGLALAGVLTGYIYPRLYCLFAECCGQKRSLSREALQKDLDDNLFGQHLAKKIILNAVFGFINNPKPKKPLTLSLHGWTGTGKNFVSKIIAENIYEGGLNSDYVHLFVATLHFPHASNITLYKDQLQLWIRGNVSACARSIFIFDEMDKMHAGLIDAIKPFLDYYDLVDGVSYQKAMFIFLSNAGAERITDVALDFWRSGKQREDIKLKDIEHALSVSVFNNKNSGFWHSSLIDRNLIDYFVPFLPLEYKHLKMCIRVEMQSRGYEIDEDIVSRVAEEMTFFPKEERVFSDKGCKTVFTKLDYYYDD

As for `CC(C)(C)OC(=O)CC[C@]1(C(=O)N2CCCCC2)COC(c2ccc(OCCCO)cc2)=N1`, the composite z-score in [1] was 2.11; in [2] it was 1.23; in assay [3], 0.857; in [4], 1; in assay [5], 0.778; in assay [6], -0.0857. Further, the composite z-score in the assay on Lefty1 came out at 0.197; in assay [8], 1.12; in assay [10] it was 0.784; in assay [15], 1.36; in assay [16], 0.127; with Torsin-1A (Homo sapiens) [17] it was 0.655. The figures for the composite z-score (in the assay with Torsin-1A (Homo sapiens) [18]; in [19]) were 0.967 and -0.65, respectively. For the same compound, the z-score in assay [7] was -0.29; in [9], -0.3 (inactive); in [11], -2.07 (inactive); in assay [12], -0.984 (inactive); in assay [13], -0.837 (inactive); in assay [14], 0.238 (inactive).
On to `C=CCC(OC(C)=O)[C@@H]1[C@@H](N(Cc2cc3ccccc3o2)C(=O)c2ccc(-c3ccccc3)cc2)c2cc(OCCCO)ccc2N1C(=O)Cc1ccc(OC)cc1` (stereo not given in full), for which the composite z-score is -0.289 in assay [1]; -0.27 in [2]; -0.19 in [3]; 0.457 in [4]; 0.453 in [5]; 0.245 in assay [6]. Moreover, the composite z-score in the assay on Lefty1 is 0.16; in assay [8] it was 0.307; in [10] it was -0.138; in assay [15] it was -0.0182; in assay [16] it was -0.0736; with Torsin-1A (Homo sapiens) [17], -0.592. Also, the values for the composite z-score (in the assay with Torsin-1A (Homo sapiens) [18]; in assay [19]) were -0.324 and 0.366, respectively. The z-score was 0.64 in assay [7]; -0.189 (inactive) in assay [9]; 0.0567 (inactive) in [11]; 0.263 (inactive) in assay [12]; 1.09 (inactive) in [13]; 0.289 (inactive) in assay [14].
As to `CC1(C)C(=O)C(c2ccccc2)=C2CN3C(=O)N(CCc4ccccc4)C(=O)C3(Cc3ccc(F)cc3)C=C21` (stereo not given), the composite z-score was 1.47 in assay [1]; 0.324 in assay [2]; -0.104 in assay [3]; -0.402 in assay [4]; 0.0178 in assay [5]; -0.979 in assay [6]. The composite z-score was -0.784 in the assay with Lefty1; 0.432 in assay [8]; 0.198 in assay [10]; 0.326 in assay [15]; 0.349 in [16]; -0.448 with Torsin-1A (Homo sapiens) [17]. Further, the composite z-score with Torsin-1A (Homo sapiens) [18] is 0.0142; in [19] it was -1.41. The z-score was -0.593 in [7]; 0.907 (inactive) in [9]; -1.86 (inactive) in [11]; -0.425 (inactive) in assay [12]; 0.587 (inactive) in [13]; -0.0536 (inactive) in assay [14].
Regarding `C[C@]1(C(=O)NCC(F)(F)F)c2ccccc2C(=O)N(Cc2ccccc2)[C@H]1c1ccc(CO)cc1`, the composite z-score in [1] was 1.09; in [2], -0.634; in [3], -0.712; in [4], -1.32; in assay [5], -0.684; in assay [6], -1.02. Moreover, the composite z-score was -1.25 in the assay with Lefty1; -0.68 in assay [8]; -0.398 in assay [10]; -0.726 in [15]; -0.0719 in [16]; -0.938 in the assay with Torsin-1A (Homo sapiens) [17]. The composite z-score with Torsin-1A (Homo sapiens) [18] was 0.808; in assay [19] it was -1.32. Besides, the z-score in assay [7] was -0.0626; in assay [9], 0.857 (inactive); in assay [11], -1.48 (inactive); in [12] it was -0.0817 (inactive); in assay [13], -0.179 (inactive); in assay [14] it was 0.112 (inactive).
For `CN(C)CCCNC(=O)[C@@H]1c2ccccc2C(=O)N(C2CCCCC2)[C@H]1c1ccc(CO)cc1`, the composite z-score in assay [1] was 2.58; in [2], 1.24; in [3], -0.0457; in assay [4], 0.508; in [5], 1.35; in [6], 1.3. Moreover, the composite z-score with Lefty1 is 1.04; in assay [8] it was 0.277; in [10], 0.76; in [15], 0.139; in assay [16], 0.271; in the assay with Torsin-1A (Homo sapiens) [17] it was 0.567. Moreover, the figures for the composite z-score (with Torsin-1A (Homo sapiens) [18]; in assay [19]) were 1.03 and 1.81, respectively. For the same compound, the z-score is 0.494 in assay [7]; 0.876 (inactive) in assay [9]; -0.395 (inactive) in [11]; -0.312 (inactive) in assay [12]; 1.24 (inactive) in [13]; -0.291 (inactive) in [14].
